What all share (set-up): scale not given: direction of the effect not stated beside the values
The target of assay [1] is Protein translocase subunit SecA (Escherichia coli (strain K12)) (UniProt P10408). As to the kind of experiment: Assay to Identify E. coli SecA ATPase Inhibitors. It counts as functional. To be noted: 30 µM.
The target in assay [2] is T1, Ubiquitin-activating enzyme e1, putative (Leishmania donovani (strain BPK282A1)) (UniProt E9BSI1).
T1 sequence (whole entry): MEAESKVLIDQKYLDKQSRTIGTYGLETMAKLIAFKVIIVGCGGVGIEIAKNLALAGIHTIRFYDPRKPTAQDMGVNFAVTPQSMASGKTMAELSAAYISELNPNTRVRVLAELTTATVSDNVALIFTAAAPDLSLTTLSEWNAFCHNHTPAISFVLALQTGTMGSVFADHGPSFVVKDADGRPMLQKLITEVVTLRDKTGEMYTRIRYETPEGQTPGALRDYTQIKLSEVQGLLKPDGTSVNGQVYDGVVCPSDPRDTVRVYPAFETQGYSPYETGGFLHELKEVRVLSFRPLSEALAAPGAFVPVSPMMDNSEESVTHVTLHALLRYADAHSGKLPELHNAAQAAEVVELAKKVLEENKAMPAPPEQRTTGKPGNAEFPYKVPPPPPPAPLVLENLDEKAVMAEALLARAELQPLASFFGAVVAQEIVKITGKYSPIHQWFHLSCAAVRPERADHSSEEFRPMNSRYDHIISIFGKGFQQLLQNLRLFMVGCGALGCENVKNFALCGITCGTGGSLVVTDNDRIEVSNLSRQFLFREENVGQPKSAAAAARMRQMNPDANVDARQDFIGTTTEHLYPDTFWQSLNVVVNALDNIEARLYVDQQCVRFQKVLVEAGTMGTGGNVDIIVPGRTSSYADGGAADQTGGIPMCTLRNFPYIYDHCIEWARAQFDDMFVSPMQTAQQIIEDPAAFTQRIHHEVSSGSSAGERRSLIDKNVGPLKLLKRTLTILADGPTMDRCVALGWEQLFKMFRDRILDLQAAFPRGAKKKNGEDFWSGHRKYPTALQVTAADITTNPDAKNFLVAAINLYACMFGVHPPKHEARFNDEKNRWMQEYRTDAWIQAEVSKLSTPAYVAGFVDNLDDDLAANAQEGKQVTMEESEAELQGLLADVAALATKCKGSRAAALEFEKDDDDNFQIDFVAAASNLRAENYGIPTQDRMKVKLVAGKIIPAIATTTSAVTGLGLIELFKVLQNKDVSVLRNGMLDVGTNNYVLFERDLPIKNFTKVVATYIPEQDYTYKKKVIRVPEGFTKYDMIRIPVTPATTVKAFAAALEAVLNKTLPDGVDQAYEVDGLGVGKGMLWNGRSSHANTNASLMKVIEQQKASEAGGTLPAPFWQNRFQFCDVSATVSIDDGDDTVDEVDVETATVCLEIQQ
As to the kind of experiment: Leishmania donovani Ubiquitin Activating Enzyme (LdE1). It counts as functional. Conditions: 30 µM.

In assay [3] the target is AMP-activated protein kinase, AMPK (Homo sapiens) (UniProt P54646+O43741+P54619+Q9UGJ0+Q9Y478+Q13131+Q9UGI9). As to the kind of experiment: AMP-dependent Kinase enzyme assay. An in vitro enzyme assay that detects ADP turnover that is directly proportional to AMPK activity. This uses naive AMPK that is activated during the assay with MK-8722. Conditions: 30 µM. Format: functional.

In assay [4] the target is Sialic acid-binding Ig-like lectin 9 (Homo sapiens) (UniProt Q9Y336). As to the kind of experiment: Hs-Siglec9 ALPHAscreen SOP 20170721. Conditions: 10 µM. Background: Bead proximity is the source of the signal in Alpha formats.
The test system of assay [5] is Trypanosoma cruzi. As to the kind of experiment: Trypanosoma cruzi phosphomannomutase and mannose-1-phosphate guanylyltransferase assay. Format: functional. Conditions: 10 µM.
Assay [6] concerns the target T2, Arginase-2, mitochondrial (Homo sapiens) (UniProt P78540).
T2 sequence (whole entry): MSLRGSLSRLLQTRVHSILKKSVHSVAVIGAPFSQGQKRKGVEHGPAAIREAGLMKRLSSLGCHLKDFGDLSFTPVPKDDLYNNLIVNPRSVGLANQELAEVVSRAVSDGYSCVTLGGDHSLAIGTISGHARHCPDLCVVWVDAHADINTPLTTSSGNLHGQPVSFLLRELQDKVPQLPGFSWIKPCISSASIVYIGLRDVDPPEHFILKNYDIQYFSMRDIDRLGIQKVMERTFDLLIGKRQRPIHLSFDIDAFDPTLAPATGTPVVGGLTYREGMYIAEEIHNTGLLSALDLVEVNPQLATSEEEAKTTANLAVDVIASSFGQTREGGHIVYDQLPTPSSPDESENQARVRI
As to the kind of experiment: in vitro enzyme assay to detect the production of urea directly proportional to the activity of Arginase II. Also: in the data most compounds retested in dose-response had high values. It counts as functional. To be noted: 33.3 µM.

The target in assay [7] is T3, Proteasome subunit beta (Trypanosoma cruzi) (UniProt O96673).
T3 sequence (whole entry): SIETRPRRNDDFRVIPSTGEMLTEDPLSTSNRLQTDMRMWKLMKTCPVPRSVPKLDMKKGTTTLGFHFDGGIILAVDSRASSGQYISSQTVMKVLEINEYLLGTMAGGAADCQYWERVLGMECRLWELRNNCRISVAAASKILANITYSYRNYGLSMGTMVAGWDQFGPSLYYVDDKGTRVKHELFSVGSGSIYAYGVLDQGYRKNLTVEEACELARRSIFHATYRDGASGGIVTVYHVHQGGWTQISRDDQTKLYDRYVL
As to the kind of experiment: Trypanosoma cruzi proteasome chymotrypsin-like activity (TcProtChymo) assay. Also: in the data most compounds retested in dose-response had high values. Format: functional. To be noted: 9.37 µM.

The species named for assay [8] is Homo sapiens. As to the kind of experiment: To identify inhibition of the IFN signalling (Jak-Stat) pathway via expression of an eGFP reporter gene under the control of an IFN-stimulated response element (ISRE) containing MxA promoter. To be noted: 30 µM. Format: functional. (A reporter such as luciferase makes a cellular process visible.)
For assay [9], the target named is T4, Tyrosyl-tRNA synthetase, putative (Trypanosoma cruzi (strain CL Brener)) (UniProt Q4DSP6).
T4 sequence (whole entry): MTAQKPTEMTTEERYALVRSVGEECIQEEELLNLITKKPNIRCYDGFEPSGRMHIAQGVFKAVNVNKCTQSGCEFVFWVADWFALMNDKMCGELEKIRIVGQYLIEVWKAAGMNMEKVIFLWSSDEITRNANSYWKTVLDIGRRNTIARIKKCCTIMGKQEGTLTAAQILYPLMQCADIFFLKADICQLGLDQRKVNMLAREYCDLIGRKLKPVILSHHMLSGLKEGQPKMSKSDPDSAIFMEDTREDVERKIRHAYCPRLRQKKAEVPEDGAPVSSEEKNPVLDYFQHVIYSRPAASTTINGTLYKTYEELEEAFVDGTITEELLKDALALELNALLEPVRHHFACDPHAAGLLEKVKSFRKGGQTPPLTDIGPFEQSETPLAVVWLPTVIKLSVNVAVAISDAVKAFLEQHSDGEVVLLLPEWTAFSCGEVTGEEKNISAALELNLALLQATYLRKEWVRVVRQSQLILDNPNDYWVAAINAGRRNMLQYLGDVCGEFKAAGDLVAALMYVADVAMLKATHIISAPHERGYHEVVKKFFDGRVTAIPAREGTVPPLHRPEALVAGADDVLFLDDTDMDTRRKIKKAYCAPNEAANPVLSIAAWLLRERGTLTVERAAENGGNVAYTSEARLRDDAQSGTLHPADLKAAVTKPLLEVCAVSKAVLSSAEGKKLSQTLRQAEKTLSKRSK
As to the kind of experiment: Trypanosoma cruzi tyrosyl tRNA synthetase (TcYRS) _High Tyrosine SOP. Also: in the data most compounds retested in dose-response had high values. Format: functional. To be noted: 30 µM.

The target in assay [10] is T4, Tyrosyl-tRNA synthetase, putative (Trypanosoma cruzi (strain CL Brener)). As to the kind of experiment: Trypanosoma cruzi tyrosyl tRNA synthetase (TcYRS) SOP. Format: functional. Conditions: 30 µM.
The target of assay [11] is Chromo domain-containing protein 1 (Saccharomyces cerevisiae (strain ATCC 204508 / S288c) (Baker's yeast)) (UniProt P32657). As to the kind of experiment: ScCHD-1 Enzyme Inhibition Assay. Also: in the data most compounds retested in dose-response had high values. Format: functional. Conditions: 30 µM.

For some of these results: Results with a measured potency or affinity are listed apart.

Percent Effect data for eleven molecules are collected here from ChEMBL document CHEMBL3988442, “University of Dundee, Small-Polar-MMV Screening Library” (2021).

Chain of Sialic acid-binding Ig-like lectin 9 (Homo sapiens) (Q9Y336 whole entry): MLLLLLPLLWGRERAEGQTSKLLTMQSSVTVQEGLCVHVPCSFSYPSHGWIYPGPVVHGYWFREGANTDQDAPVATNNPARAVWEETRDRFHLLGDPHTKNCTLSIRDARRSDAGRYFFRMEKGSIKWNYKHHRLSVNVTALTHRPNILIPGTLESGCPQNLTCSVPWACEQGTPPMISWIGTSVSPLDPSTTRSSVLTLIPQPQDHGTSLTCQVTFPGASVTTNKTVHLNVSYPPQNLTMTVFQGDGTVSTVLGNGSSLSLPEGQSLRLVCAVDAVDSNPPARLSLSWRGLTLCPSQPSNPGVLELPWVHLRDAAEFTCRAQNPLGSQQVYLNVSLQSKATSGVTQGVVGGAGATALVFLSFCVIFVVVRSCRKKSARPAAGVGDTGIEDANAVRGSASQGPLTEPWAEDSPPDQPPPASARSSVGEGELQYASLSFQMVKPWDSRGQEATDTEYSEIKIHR
Chain of Protein translocase subunit SecA (Escherichia coli (strain K12)) (P10408 whole entry): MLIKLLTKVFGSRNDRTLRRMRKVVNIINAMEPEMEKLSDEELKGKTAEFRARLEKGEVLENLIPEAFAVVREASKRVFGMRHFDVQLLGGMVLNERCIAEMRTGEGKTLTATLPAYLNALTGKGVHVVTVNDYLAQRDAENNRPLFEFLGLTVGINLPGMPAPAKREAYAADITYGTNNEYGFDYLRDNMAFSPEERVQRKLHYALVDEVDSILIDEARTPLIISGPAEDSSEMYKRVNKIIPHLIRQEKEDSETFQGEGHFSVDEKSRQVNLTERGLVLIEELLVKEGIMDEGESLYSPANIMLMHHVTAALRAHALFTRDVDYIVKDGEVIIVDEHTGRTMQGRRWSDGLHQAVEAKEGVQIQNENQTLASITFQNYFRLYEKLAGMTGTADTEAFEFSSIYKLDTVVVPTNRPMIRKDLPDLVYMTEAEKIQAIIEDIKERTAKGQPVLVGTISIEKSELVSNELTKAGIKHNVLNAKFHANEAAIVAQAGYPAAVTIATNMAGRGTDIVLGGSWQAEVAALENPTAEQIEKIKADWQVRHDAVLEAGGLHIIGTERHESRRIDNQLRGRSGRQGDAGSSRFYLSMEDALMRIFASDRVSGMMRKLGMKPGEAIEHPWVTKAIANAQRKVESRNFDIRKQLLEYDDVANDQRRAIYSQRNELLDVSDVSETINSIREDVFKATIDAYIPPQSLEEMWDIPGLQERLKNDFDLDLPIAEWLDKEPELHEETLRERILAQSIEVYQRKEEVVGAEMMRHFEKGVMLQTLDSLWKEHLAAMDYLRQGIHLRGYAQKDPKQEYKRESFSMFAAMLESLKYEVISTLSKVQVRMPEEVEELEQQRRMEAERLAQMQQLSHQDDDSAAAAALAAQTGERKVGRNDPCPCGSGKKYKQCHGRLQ
Chain of Chromo domain-containing protein 1 (Saccharomyces cerevisiae (strain ATCC 204508 / S288c) (Baker's yeast)) (P32657 whole entry, the tested form may be a part): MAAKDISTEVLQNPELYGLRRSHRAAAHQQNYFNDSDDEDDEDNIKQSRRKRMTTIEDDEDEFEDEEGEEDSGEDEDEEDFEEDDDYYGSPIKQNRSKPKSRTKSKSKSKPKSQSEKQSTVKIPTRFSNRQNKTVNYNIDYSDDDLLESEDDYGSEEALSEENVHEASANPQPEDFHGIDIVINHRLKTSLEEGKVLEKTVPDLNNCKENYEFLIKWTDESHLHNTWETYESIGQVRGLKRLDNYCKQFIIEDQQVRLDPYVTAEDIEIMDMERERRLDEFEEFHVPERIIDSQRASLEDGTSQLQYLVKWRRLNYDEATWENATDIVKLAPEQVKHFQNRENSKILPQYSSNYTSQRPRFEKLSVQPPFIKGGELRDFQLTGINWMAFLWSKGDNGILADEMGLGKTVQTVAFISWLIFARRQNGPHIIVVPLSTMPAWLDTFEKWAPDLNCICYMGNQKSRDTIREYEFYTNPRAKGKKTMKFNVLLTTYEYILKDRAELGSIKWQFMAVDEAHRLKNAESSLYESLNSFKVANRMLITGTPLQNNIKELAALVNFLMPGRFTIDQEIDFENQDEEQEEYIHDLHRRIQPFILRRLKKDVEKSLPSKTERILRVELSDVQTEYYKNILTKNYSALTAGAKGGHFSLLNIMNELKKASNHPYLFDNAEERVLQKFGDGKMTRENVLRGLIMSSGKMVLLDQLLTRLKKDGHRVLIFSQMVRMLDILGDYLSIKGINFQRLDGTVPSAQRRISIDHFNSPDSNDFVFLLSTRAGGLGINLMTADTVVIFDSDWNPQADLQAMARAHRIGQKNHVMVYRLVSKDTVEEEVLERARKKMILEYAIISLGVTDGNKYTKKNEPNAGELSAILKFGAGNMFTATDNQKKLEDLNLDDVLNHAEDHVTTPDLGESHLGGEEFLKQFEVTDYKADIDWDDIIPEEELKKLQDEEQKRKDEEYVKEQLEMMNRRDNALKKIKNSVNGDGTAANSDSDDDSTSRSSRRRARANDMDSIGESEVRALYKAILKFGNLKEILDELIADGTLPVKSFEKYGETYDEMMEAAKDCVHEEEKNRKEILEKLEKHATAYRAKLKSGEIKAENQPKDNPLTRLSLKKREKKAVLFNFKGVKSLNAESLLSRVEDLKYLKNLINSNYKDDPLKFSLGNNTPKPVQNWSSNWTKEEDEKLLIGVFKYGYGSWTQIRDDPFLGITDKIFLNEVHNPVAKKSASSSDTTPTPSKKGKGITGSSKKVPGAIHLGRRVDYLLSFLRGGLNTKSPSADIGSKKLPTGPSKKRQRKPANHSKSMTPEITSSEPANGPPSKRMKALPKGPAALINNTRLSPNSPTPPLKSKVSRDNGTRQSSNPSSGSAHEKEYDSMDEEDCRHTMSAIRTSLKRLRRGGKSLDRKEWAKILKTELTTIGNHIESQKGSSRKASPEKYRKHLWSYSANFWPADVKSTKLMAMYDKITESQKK

Turning to `Cn1cnnc1S(=O)(=O)C1CCN(S(=O)(=O)C2CC2)CC1`, the Percent Effect in assay [1] is -2.77%; in assay [2], -2.74%; in assay [3], 14.5%; in assay [4] it was 1.56%; in assay [5] it was -3.72%; in assay [6], -2.27%. For the same molecule, the Percent Effect in assay [7] is 9.41%; in [8], -3.78%; in assay [9] it was -3.23%; in [10], 2.5%; in [11], -1.03%.

Take `Cn1ccnc1CN1CCN(CCOc2ccccc2C#N)CC1`: the Percent Effect in assay [1] is -0.0443%; in assay [2], 21.1%; in assay [3], 4.11%; in assay [4], -9.14%; in assay [5], -3.83%; in assay [6] it was 5.4%. In addition, the Percent Effect was 5.67% in assay [7]; 18.9% in [8]; 7.39% in assay [9]; 13.6% in assay [10]; -1.99% in assay [11].

For the molecule `CCn1cc(CN2CCCn3nc(CNC(=O)C4CCC4)cc3C2)cn1`, the Percent Effect is -2.37% in assay [1]; 10.4% in assay [2]; 0.185% in [3]; 10.6% in [4]; 4.42% in assay [5]; -6.9% in [6]. Besides, the Percent Effect in assay [7] was 18.5%; in assay [8], -4.18%; in assay [9], 6.45%; in assay [10], 13.6%; in [11], -3.28%.

Consider `Cc1cc(C)n(C2CCCN(C(=O)c3ccc(F)cc3F)C2)n1` (stereo unspecified), for which the Percent Effect was -11.1% in [1]; -5.41% in assay [2]; -1.04% in [3]; 0.0778% in assay [4]; -3.91% in [5]; -3.75% in assay [6]. The Percent Effect in assay [7] is 7.02%; in assay [8], -1.41%; in assay [9], 5.94%; in assay [10], 6.1%; in assay [11], 2.92%.

For `Cc1cc(CN(C)C(=O)NCc2cccc(N3CCCC3=O)c2)no1`, the Percent Effect in assay [1] was -4.74%; in [2], 7.59%; in assay [3] it was -1.15%; in assay [4] it was 7.78%; in [5], 6.14%; in [6] it was -4.94%. Further, the Percent Effect in assay [7] is -4.5%; in [8], -10.2%; in assay [9] it was 1.48%; in [10] it was 1.27%; in assay [11], -1.62%.

For `CCN(Cc1ccc2c(c1)OCO2)C(=O)CCc1c(C)nc(C)[nH]c1=O`, the Percent Effect in [1] was -1.41%; in assay [2], 5.26%; in assay [3], 1.51%; in assay [4], 7.45%; in assay [5], -4.32%; in assay [6] it was 9.96%. Besides, the Percent Effect in assay [7] was 6.85%; in assay [8], 21.9%; in assay [9] it was 3.43%; in [10] it was 9.76%; in [11] it was -1.69%.

For `CCN1CCC2(CC1)CC(NC(=O)N(C)C)c1cc(C)ccc12` (stereo unspecified), the Percent Effect in assay [1] was -2.37%; in assay [2], 16%; in assay [3] it was 4.2%; in [4] it was 0.476%; in assay [5], 3.28%; in assay [6], -52.9%. The Percent Effect was 14.4% in assay [7]; -15.2% in assay [8]; 8.33% in assay [9]; -50% in assay [10]; -7.48% in assay [11].

In the case of `CC(C)Cc1ccc(S(=O)(=O)Nc2ccc(=O)n(C)c2)cc1`, the Percent Effect in assay [1] was -3.52%; in assay [2], 25.3%; in assay [3] it was -59.7%; in [4] it was -2.55%; in assay [5], 3.31%; in [6] it was 0%. In addition, the Percent Effect in assay [7] is 15.5%; in [8] it was 69%; in assay [9], 6.4%; in assay [10], 21.5%; in assay [11], -7.97%.

As for `c1cnc(N2CCOCC3(CCCN(CC4CC4)C3)C2)cn1` (stereo unspecified), the Percent Effect is -1.84% in assay [1]; 5.33% in assay [2]; 1.73% in assay [3]; 4.28% in assay [4]; -1.74% in assay [5]; -52.5% in [6]. Moreover, the Percent Effect in assay [7] was 6.84%; in [8], -10.7%; in [9], 4.17%; in [10], 5%; in assay [11], -4.17%.

Take `Fc1ccc(CN2CCCC2Cn2cccn2)c2ncccc12` (stereo unspecified): the Percent Effect in [1] was -3.18%; in assay [2], -16.2%; in assay [3], -9.76%; in [4], 11.6%; in assay [5] it was -2.51%; in assay [6], -0.185%. Also, the Percent Effect in [7] is 3.41%; in assay [8], -3.85%; in [9] it was 11.9%; in assay [10], 11%; in assay [11], 7.89%.

Consider `COc1cccc(CN(C)Cc2ccc(C#N)cc2)c1OC`, for which the Percent Effect in assay [1] is -2.85%; in assay [2] it was -5.41%; in assay [3] it was 2.32%; in [4], -6%; in [5], 0.586%; in assay [6], -1.67%. In addition, the Percent Effect is 7.86% in [7]; -3.25% in [8]; 4.95% in assay [9]; -3.66% in assay [10]; -5.17% in assay [11].
